# Measurements published in PubChem BioAssay (Tox21).
# Results filed as inconclusive are left out. Where a call stands in place of a potency, no number is given. A structure can be active in one record and inactive in another. The source made the active and inactive calls. Calls follow the shape of the full dose curve.
# Target: Retinoic acid receptor RXR-alpha (Homo sapiens) (UniProt P19793)
# Experiment: qHTS assay to identify small molecule agonists of the RXR signaling pathway (AID 1159527); also: nearly all actives have a fitted effect of over 35% in size
# Details: HEK293T RXRa-UAS-bla, beta-lactamase ratio, 16 h; series mostly up to 76.8 µM
# Description: U.S. Tox21 Program National Center for Advancing Translational Sciences [NCATS] NIH Chemical Genomics Center [NCGC] U.S. Environmental Protection Agency [EPA] National Institutes of Environmental Health Sciences [NIEHS] National Toxicology Program [NTP] U.S. Food and Drug Administration [FDA] Tox21 Assay Overview: The Retinoid X receptor (RXR), a nuclear hormone receptor expressed in liver, spleen, placenta, epidermis, central nervous system. These receptors are able to form homo and heterodimers with other nuclear receptors and due to this heterodimerizing ability, RXR functions as master regulators producing diverse physiological effects. Three subtypes of RXR exist; alpha, beta and gamma. Retinoid X receptor alpha (RXR-alpha) has potential roles in metabolic signaling pathways, skin alopecia, dermal cysts, cardiac development, insulin sensitization etc. Therefore screening environmental chemicals on RXR-alpha signaling can be used for the studies focused on such therapeutic applications. For quantification of RXR-alpha ligands signaling, GeneBLAzer RXR alpha-UAS-bla HEK 293T (Life Technologies, Carlsbad, CA) cells containing a beta-lactamase reporter-gene under control of Retinoid X receptor-alpha response element were used to screen Tox21 10K library.
# Tox21 Assay Protocol Summary: RXR-alpha HEK 293T cells were dispensed at 2,000 cells/6 uL of assay medium containing 2% charcoal-stripped FBS using a Multidrop Combi (ThermoFisher Scientific, Waltham, MA) dispenser. The assay was performed in black wall/clear-bottom 1536-well plates (Greiner Bio-One North America Inc. Monroe, NC). 9-cis retinoic acid was used as a positive control in the agonist mode screen. After the assay plates were incubated at 37 C and 5% CO2 for 5 hr, 23 nL of compounds dissolved in DMSO, positive controls or DMSO only were transferred to the assay plate by a Pintool station (Kalypsys, San Diego, CA). The assay plates were incubated at 37 C and 5% CO2 for 16 hr. One uL of LiveBLAzer B/G FRET substrate (Life Technologies) was added using a Flying Reagent Dispenser (Aurora Discovery, San Diego, CA) and the plates were incubated at room temperature for 2 hr. Fluorescence intensity (405 nm excitation, 460/530 nm emission) was measured using an Envision plate reader (PerkinElmer, Shelton, CT).
# Potency is read from the fitted curve at half-maximal effect.
# Retinoic acid receptor RXR-alpha (Homo sapiens), sequence (P19793 whole entry, looked up): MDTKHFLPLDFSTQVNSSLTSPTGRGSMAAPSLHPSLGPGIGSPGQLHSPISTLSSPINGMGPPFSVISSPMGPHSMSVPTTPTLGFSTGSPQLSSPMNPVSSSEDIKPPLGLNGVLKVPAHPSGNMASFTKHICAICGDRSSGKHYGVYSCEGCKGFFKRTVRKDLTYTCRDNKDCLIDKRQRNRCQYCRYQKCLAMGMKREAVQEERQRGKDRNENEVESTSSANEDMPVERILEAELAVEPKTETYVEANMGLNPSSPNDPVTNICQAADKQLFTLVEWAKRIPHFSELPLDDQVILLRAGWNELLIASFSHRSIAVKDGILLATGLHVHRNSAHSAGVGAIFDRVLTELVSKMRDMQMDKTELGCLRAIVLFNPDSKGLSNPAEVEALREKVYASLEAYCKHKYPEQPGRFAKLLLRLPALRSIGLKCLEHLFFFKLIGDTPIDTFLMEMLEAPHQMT
row,Structure (SMILES),Potency
1,CC1=CC(=O)NS(=O)(=O)O1,inactive
2,C=CCNC(N)=S,inactive
3,OCC(CO)(CBr)CBr,inactive
4,CCCCOC(=O)COc1ccc(Cl)cc1Cl,inactive
5,c1ccc2scnc2c1,inactive
6,CC(=O)CC(=O)Nc1ccccc1C,inactive
7,CC(=O)Nc1cccc(O)c1,inactive
8,O=C(O)CCCC[C@@H]1SC[C@@H]2NC(=O)N[C@@H]21,inactive
9,O=c1[nH]c(=O)n([C@H]2CCCO2)cc1F,17.4 µM (active) and inactive
10,CCCCC(CC)COC(=O)CS (stereo not given),inactive
11,CN(C)CCOCCN(C)C,inactive
12,CCc1cccc(C)c1N,inactive
13,CCCCCCCCCCCCS,inactive
14,CN(C)CCC(c1ccc(Cl)cc1)c1ccccn1 (stereo not given),inactive
15,O=C(Oc1ccccc1)c1ccccc1,inactive
16,FC(F)(F)c1ccc(Cl)c(Cl)c1,inactive
17,O=[N+]([O-])c1ccc(/C=C/c2ccc([N+](=O)[O-])cc2S(=O)(=O)O)c(S(=O)(=O)O)c1,inactive
18,CCCCCC1=CCCC1=O,inactive
19,CC(c1cc2ccccc2s1)N(O)C(N)=O (stereo not given),inactive
20,CCCCCCCCC/C=C/CC1CC(=O)OC1=O (stereo not given),inactive

row,Structure (SMILES),Potency
1,CCCC(C)=O,inactive
2,CCOC(=O)NNc1nncc2ccccc12,inactive
3,C=C(C)C(=O)Nc1ccc(Cl)c(Cl)c1,inactive
4,c1ccc2c(c1)ccc1ccccc12,inactive
5,O=C=NCCCCCCN=C=O,inactive
6,C=C(C)C(=O)O[C@H]1C[C@@H]2CC[C@@]1(C)C2(C)C,inactive
7,O=C(CC(C(=O)OC1CCCCC1)S(=O)(=O)O)OC1CCCCC1 (stereo not given),inactive
8,O=C(O)c1ccccc1C(c1ccc(O)cc1)c1ccc(O)cc1,inactive
9,O=C(O)c1cc(O)c(O)c(O)c1,inactive
10,COCCCOc1ccnc(CS(=O)c2nc3ccccc3[nH]2)c1C (stereo not given),inactive
11,CC(C)CC(=O)CC(C)C,inactive
12,O=C1CCC(N2C(=O)c3ccccc3C2=O)C(=O)N1 (stereo not given),inactive
13,OCc1cccnc1,inactive
14,O=C(O)CC(C(=O)O)C(CC(=O)O)C(=O)O (stereo not given),inactive
15,Cc1ccc(S(N)(=O)=O)cc1,inactive
16,CCCCCOC(C)=O,279 nM (active)
17,OC[C@H]1O[C@@](CO)(O[C@H]2O[C@H](CO)[C@@H](O)[C@H](O)[C@H]2O)[C@@H](O)[C@@H]1O,inactive
18,C/C=C1/CC2C=CC1C2 (stereo not given),inactive
19,COc1ccc2cc([C@H](C)C(=O)O)ccc2c1,inactive
20,COc1ccc(Nc2ccccc2)c(C)c1,inactive
